Source: PubChem BioAssay
Calls of active or inactive are those of the source.

How the values were obtained:
[1] = test system: Plasmodium falciparum Sir2 (PF13_0152, Sir2A); assay: Plasmodium falciparum Sir2A binding compounds – biochemical, small-molecule microarray, 635 nm fluorescence, primary screen (AID 1098); conditions: fluorescence 635 nm, higher = more signal;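 also: score merges spot fluorescence intensity with its signal-to-noise ratio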
[2] = probe aDKK1 binding to arrayed compounds – biochemical, biotinylated probe, 635/667 nm fluorescence, primary screen (AID 1099); conditions: small-molecule microarray, higher = more signal;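 also: score merges 667nm spot fluorescence with signal to noise across triplicate slides; reference of the scale not given here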
[3] = probe aCHRDL2 binding to arrayed compounds – biochemical, biotinylated probe, 635/667 nm fluorescence, primary screen (AID 1100); conditions: small-molecule microarray, higher = more signal
[4] = change in splice reporter luminescence, either direction, cell-based, HEK293, spliceosome inhibition project, primary screen (AID 1101); conditions: HEK293 splicing luciferase reporter, 24 h, higher = more signal, called active from +8 up or from −8 down;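 also: HEK293 cells carrying a splicing-competent luciferase reporter gene; test concentration not given here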
[5] = biological target: Fibroblast growth factor 10 (Homo sapiens) (UniProt O15520); assay: compounds binding fibroblast growth factor 10 – biochemical, small-molecule microarray, 635 nm fluorescence, primary screen (AID 1102); conditions: FGF10 binding, fluorescence 635 nm, higher = more signal
[6] = test system: glycogen synthase kinase-3 (GSK3A per assay name; protocol says GSK3B); assay: compounds binding glycogen synthase kinase-3 – biochemical, small-molecule microarray, 635 nm fluorescence, GSK3A, primary screen (AID 1103); conditions: fluorescence 635 nm, higher = more signal; also: the record names both GSK3A and GSK3B
[7] = biological target: Epidermal growth factor receptor (Homo sapiens) (UniProt P00533); assay: compounds binding epidermal growth factor receptor – biochemical, small-molecule microarray, 635 nm fluorescence, primary screen (AID 1104); conditions: EGFR binding, higher = more signal;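 also: score merges 667 nm emission intensity with spot signal to noise over triplicate slides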
[8] = biological target: Follistatin-related protein 3 (Homo sapiens) (UniProt O95633); assay: compounds binding follistatin-related protein 3 – biochemical, small-molecule microarray, 635 nm fluorescence, primary screen (AID 1105); conditions: FSTL3 binding, higher = more signal;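 also: score merges emission near 667 nm and signal to noise per printed spot across three slides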
[9] = biological target: Dickkopf-related protein 1 (Homo sapiens) (UniProt O94907); assay: small molecules binding DKK1 protein – biochemical, small-molecule microarray, 635 nm fluorescence scan, primary screen (AID 1106); conditions: higher = more signal;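 also: score merges emission near 667 nm with signal to noise over three replicate slides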
[10] = test system: Inhibin beta A chain (activin A); assay: small molecules binding activin A – biochemical, small-molecule microarray, 635 nm fluorescence scan, primary screen (AID 1107); conditions: INHBA, higher = more signal;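 also: mouse activin A protein probed at 4.33 µg/mL on printed slides; score merges bound-protein fluorescence near 667 nm with spot signal-to-noise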

Sequence of Follistatin-related protein 3 (Homo sapiens) (O95633 whole entry, looked up): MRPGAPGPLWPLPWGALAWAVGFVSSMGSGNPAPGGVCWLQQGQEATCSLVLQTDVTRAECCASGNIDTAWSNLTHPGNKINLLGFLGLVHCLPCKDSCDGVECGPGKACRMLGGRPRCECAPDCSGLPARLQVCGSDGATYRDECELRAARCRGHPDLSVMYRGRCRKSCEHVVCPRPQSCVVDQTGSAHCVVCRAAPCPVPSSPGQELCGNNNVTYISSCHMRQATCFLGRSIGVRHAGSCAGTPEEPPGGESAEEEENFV
Sequence of Epidermal growth factor receptor (Homo sapiens) (P00533 whole entry, looked up): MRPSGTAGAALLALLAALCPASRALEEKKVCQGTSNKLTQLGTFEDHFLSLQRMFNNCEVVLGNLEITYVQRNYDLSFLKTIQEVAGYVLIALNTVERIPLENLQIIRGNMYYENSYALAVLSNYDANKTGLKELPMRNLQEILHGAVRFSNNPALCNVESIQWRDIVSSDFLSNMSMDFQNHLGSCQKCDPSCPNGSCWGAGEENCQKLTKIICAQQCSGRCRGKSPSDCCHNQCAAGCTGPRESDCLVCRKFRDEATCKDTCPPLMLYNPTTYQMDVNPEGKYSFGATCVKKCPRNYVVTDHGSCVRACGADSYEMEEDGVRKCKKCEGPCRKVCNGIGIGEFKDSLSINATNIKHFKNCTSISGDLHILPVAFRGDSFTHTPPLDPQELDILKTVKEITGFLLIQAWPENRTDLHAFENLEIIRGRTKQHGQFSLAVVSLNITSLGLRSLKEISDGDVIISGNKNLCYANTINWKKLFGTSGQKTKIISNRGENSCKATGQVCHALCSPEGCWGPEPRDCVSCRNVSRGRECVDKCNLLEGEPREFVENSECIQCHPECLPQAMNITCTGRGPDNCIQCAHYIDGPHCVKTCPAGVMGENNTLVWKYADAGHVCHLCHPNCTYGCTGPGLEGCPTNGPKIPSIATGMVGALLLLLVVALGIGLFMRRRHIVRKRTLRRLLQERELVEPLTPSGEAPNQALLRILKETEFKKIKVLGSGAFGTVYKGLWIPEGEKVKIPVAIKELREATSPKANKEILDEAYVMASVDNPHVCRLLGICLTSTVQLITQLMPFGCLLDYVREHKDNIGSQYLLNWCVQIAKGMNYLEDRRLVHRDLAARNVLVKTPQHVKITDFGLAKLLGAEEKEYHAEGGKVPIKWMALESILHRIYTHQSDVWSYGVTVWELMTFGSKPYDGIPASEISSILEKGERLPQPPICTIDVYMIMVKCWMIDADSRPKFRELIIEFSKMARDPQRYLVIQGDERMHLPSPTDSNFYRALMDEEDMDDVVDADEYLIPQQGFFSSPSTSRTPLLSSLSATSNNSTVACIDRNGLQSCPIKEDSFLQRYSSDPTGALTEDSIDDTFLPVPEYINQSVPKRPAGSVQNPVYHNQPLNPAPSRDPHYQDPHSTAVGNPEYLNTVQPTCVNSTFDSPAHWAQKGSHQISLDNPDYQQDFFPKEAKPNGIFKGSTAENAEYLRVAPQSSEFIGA
Sequence of Fibroblast growth factor 10 (Homo sapiens) (O15520 whole entry, looked up): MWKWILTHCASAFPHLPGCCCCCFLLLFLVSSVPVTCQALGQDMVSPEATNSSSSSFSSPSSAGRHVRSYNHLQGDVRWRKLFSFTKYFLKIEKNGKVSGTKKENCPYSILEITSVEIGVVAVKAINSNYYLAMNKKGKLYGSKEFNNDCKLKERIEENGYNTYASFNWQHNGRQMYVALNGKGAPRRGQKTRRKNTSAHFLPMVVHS
Sequence of Dickkopf-related protein 1 (Homo sapiens) (O94907 whole entry, looked up): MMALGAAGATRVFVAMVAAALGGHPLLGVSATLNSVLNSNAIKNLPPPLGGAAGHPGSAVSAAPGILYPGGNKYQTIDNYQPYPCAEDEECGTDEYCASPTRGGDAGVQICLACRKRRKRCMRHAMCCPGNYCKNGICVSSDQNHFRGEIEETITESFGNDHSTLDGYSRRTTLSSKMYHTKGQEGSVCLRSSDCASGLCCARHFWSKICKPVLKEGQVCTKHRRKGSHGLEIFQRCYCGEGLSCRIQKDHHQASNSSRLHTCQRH

SMILES | composite z-score [1] | composite z-score [2] | composite z-score [3] | z-score [4] | composite z-score [5] | composite z-score [6] | composite z-score [7] | composite z-score [8] | composite z-score [9] | composite z-score [10]
O=C(NCCN1CCOCC1)[C@@H]1c2ccccc2C(=O)N(CC23CC4CC(CC(C4)C2)C3)[C@H]1c1ccc(CO)cc1 | 1.13 | 0.253 | 0.789 | 0.507 (inactive) | 1.33 | 1.32 | 0.634 | 1.21 | 0.0037 | 0.471
C=CC[C@@]1(C(=O)NCCCOC)N=C(c2ccc(OCCCO)cc2)O[C@@H]1c1ccccc1CN=[N+]=[N-] | 1.5 | 0.739 | 0.772 | -0.226 (inactive) | 1.38 | 1.31 | 0.0652 | 1.2 | -0.0117 | 1.14
CN(C)C(=O)[C@]1(CCS(=O)(=O)c2ccccc2)N=C(c2ccc(OCCCO)cc2)O[C@@H]1c1ccccc1CN=[N+]=[N-] | 1.45 | -0.326 | 0.32 | -0.153 (inactive) | 1.26 | 1.24 | -0.126 | 0.425 | -0.142 | 0.869
COc1ccc([Si](C)(C)[C@H]2[C@H](CC(=O)N(CCO)Cc3ccccc3)O[C@@]3(C(=O)N(c4ccccc4)c4ccccc43)[C@@H]2C)cc1 | 0.717 | -0.202 | -0.0698 | -1.5 (inactive) | 0.889 | 0.289 | 0.686 | 1.09 | 0.415 | 0.841
CCOC(=O)C1=CCC(c2ccncc2)N(S(=O)(=O)c2ccc(C)cc2)C1 (stereo not given) | 1.03 | 0.205 | 0.198 | -1.3 (inactive) | 1.34 | 1.29 | 0.432 | 1.05 | 0.332 | 0.856
COCCOC(=O)N1C(=O)[C@@]2(c3cc(C#CCNC(N)=O)ccc31)[C@H](c1ccccc1OCCO)N1[C@H](c3ccccc3)[C@H](c3ccccc3)OC(=O)[C@H]1[C@@H]2C(=O)N1CCCCCCC1 | 1.42 | 0.784 | 0.735 | -0.402 (inactive) | 0.739 | 1.11 | 0.5 | 1.23 | 0.557 | 1.44
CCCC=C(CCC)[C@@H](NC(=O)c1ccc(C(=O)OC)cc1)c1ccc(C(=O)OC)cc1 | -0.427 | 0.816 | 0.48 | -1.32 (inactive) | -0.363 | -0.197 | -0.195 | -0.0762 | -0.158 | 0.804
COc1ccc([Si](C)(C)[C@H]2[C@H](CCO)O[C@@]3(C(=O)N(Cc4ccccc4)c4ccc(NC(=O)[C@H](C)O)cc43)[C@@H]2C)cc1 | 1.18 | 0.305 | 0.29 | -2.35 (inactive) | 0.139 | 0.0488 | -0.0574 | -0.0813 | -0.119 | 0.209
O=C(c1ccccc1)N1Cc2ccccc2C[C@@]2(N=C(c3ccc(OCCCO)cc3)O[C@H]2c2ccccc2)C1=O | 1.26 | -0.114 | -0.0152 | -0.847 (inactive) | 1.38 | 1.3 | 0.699 | 0.963 | 0.777 | -0.395
CC(=O)NCCCC[C@@H]1NC(=O)[C@H]2C[C@@H](C(=O)O)[C@@H](c3cccc(OCCO)c3)N2C1=O | 1.69 | 0.904 | 0.237 | 0.345 (inactive) | 1.25 | 1.33 | 0.556 | 1.32 | 0.639 | 0.316
COC(=O)[C@@]1(Cc2ccccc2)[C@H]2c3cc(C(=O)N(C)C)n(Cc4ccc(Cl)c(C(F)(F)F)c4)c3C[C@H]2CN1C(=O)c1ccccc1 | 0.685 | 0.841 | 1.02 | -1.45 (inactive) | 1.37 | 1.31 | 0.603 | 1.45 | 0.283 | 1.29
COc1ccc(C(O)C2C=CC3C(=O)N(c4ccccc4)C(=O)C3N2Nc2ccccc2F)c2ccccc12 (stereo not given) | 0.85 | 1.59 | 1.4 | -0.038 (inactive) | 1.04 | 1.32 | 0.531 | 1.36 | -0.265 | 1.02
[N-]=[N+]=NCc1ccccc1C[C@@]1(C(=O)NCCN2CCOCC2)N=C(c2ccc(OCCCO)cc2)O[C@@H]1c1ccccc1 | 0.365 | 0.809 | 0.996 | 0.995 (inactive) | 0.486 | -0.0659 | -0.883 | -0.192 | -0.342 | 0.293
COCCCNC(=O)[C@@]1(Cc2ccccc2I)c2ccccc2C(=O)N(Cc2ccccc2OC)[C@H]1c1ccc(CO)cc1 | -0.347 | -0.302 | 0.941 | 0.932 (inactive) | -0.0058 | -0.116 | -0.824 | -0.557 | -1.51 | -1.43
C[C@]1(C(=O)O)c2ccccc2C(=O)N(Cc2cc(C(F)(F)F)cc(C(F)(F)F)c2)[C@H]1c1ccc(CO)cc1 | -0.822 | 0.324 | 0.55 | 0.487 (inactive) | -0.04 | -0.25 | -0.641 | 0.142 | 0.123 | 0.41
COCCOC(=O)N1C(=O)[C@@]2(c3cc(C#CCCO)ccc31)[C@H](c1ccc(O)cc1)N1[C@H](c3ccccc3)[C@H](c3ccccc3)OC(=O)[C@H]1[C@@H]2C(=O)NC[C@H](O)c1ccccc1 | 1.16 | -0.0668 | -0.0755 | 0.49 (inactive) | 0.758 | 0.733 | 0.0103 | 0.491 | 0.143 | 0.48

SMILES | composite z-score [1] | composite z-score [2] | composite z-score [3] | z-score [4] | composite z-score [5] | composite z-score [6] | composite z-score [7] | composite z-score [8] | composite z-score [9] | composite z-score [10]
COc1ccc(CCNC(=O)[C@@H]2c3ccccc3C(=O)N(C(C)C)[C@H]2c2ccc(CO)cc2)cc1 | 0.37 | 0.316 | 0.684 | 0.109 (inactive) | -1.05 | -0.848 | -0.736 | -0.715 | -0.995 | -0.158
CC(C)(C)OC(=O)N1[C@@H](C=C(Br)Br)COC1(C)C | 0.395 | -0.16 | -0.282 | 0.104 (inactive) | 0.382 | 0.901 | 0.614 | 0.164 | 0.393 | 0.29
C=C1C(=O)C=C2CN(C(=O)c3ccccc3)[C@@](Cc3ccc(F)cc3)(C(=O)OC)[C@@H]12 | 0.641 | 1.16 | 1.21 | -0.756 (inactive) | 0.941 | 1.2 | -0.0735 | 1.06 | -0.519 | 1.05
C=CCOC(=O)[C@H]1[C@@H]2C(=O)O[C@@H](c3ccccc3)[C@@H](c3ccccc3)N2[C@@H](c2ccc(OCCOC(=O)[C@H]3C[C@H]4C(=O)NCC(=O)N4[C@H]3c3cccc(OCCO)c3)cc2)[C@]12C(=O)Nc1ccc(I)cc12 | 1.1 | -0.109 | 0.0341 | 0.341 (inactive) | 1.37 | 1.3 | 0.504 | 1.37 | 0.614 | 0.622
CCCCN1CC=CC23O[C@@H]4/C=C\CCCOC(=O)C4[C@H]2C(=O)N(CCCCCCO)[C@@H]3C1=O (stereo not given in full) | 0.502 | -0.196 | 0.663 | -1.09 (inactive) | -0.764 | -0.755 | -1.08 | -0.451 | -1.75 | 0.627
COc1ccc([Si](C)(C)[C@H]2[C@H](CC(=O)N3CCC[C@H]3CO)O[C@@]3(C(=O)N(Cc4cccc(N5CCCCC5=O)c4)c4ccccc43)[C@@H]2C)cc1 | 1.01 | -0.297 | -0.441 | 1.06 (inactive) | 1.3 | 1.21 | 0.532 | 1.26 | 0.823 | 0.248
[N-]=[N+]=NCc1ccccc1[C@H]1OC(c2ccc(OCCCO)cc2)=N[C@@]1(CCS(=O)(=O)c1ccccc1)C(=O)O | 0.94 | 0.224 | 0.906 | 0.436 (inactive) | 0.283 | 0.0448 | -0.371 | -0.0142 | -0.697 | 0.839
COc1ccc(NN2C(C(O)c3ccc(F)cc3)C=CC3C(=O)N(C4CCCCC4)C(=O)C32)cc1 (stereo not given) | 0.565 | 0.959 | 0.763 | -0.794 (inactive) | 0.995 | 0.928 | 0.801 | 1.01 | 0.129 | 1.24
C=CCOC(=O)[C@@H]1[C@H]2C(=O)O[C@H](c3ccccc3)[C@H](c3ccccc3)N2[C@H](c2ccc(OCCOC(=O)[C@H]3C[C@H]4C(=O)N[C@@H](CCCCN(C)C)C(=O)N4[C@H]3c3cccc(OCCO)c3)cc2)[C@@]12C(=O)Nc1ccccc12 | 0.938 | 0.342 | 0.707 | 0.0554 (inactive) | -0.515 | 0.602 | -0.632 | -0.335 | -0.679 | 0.0981
CC[C@@H]1C=C(C(=O)O)[C@H](c2cccc(Cl)c2)N1S(=O)(=O)c1ccc(C)cc1 | 0.514 | 0.472 | 0.692 | 0.608 (inactive) | 0.0519 | 0.46 | -0.527 | -0.614 | -0.785 | 0.414
C[C@@]1([C@@H](NS(=O)(=O)c2cccc3cccnc23)c2ccc(-c3ccccc3)cc2)C[C@H]1C1CCCCC1 | 0.15 | 0.778 | 1.19 | -1.19 (inactive) | -0.0983 | -0.472 | 0.0823 | 0.49 | -0.473 | 0.638
COc1cc(Cc2cc3c(c(-c4ccccc4)n2)[Si](C(C)C)(C(C)C)OC3)cc(OC)c1OC | -0.201 | -0.113 | 0.105 | -0.877 (inactive) | 0.607 | -0.0611 | 0.1 | 0.0088 | 0.17 | 1.23
COC(=O)C(CC#Cc1ccc2c(c1)[C@]1(C(=O)N2)[C@H](c2ccc(OCCO)cc2)N2[C@H](c3ccccc3)[C@H](c3ccccc3)OC(=O)[C@H]2[C@@H]1C(N)=O)C(=O)OC | 1.01 | -0.201 | 0.669 | 0.373 (inactive) | -0.122 | -0.0277 | -0.69 | 0.025 | -0.531 | 0.161
O=C(NC1CC1)[C@@H]1c2ccccc2C(=O)N(C2CCCCC2)[C@H]1c1ccc(CO)cc1 | 0.891 | 1.84 | 0.989 | -0.496 (inactive) | 0.055 | 0.286 | 0.0989 | 0.208 | 0.139 | -0.24
CC(C)C[C@@H]1NC(=O)[C@H]2C[C@@H](C(=O)O)[C@@H](c3cccc(OCCO)c3)N2C1=O | 0.524 | 0.0083 | 0.677 | 0.256 (inactive) | 0.0039 | 0.969 | 0.193 | 1.2 | 1.11 | 1.19
COc1ccc(CCNC(=O)[C@@]2(C)c3ccccc3C(=O)N(Cc3ccc(OC(F)(F)F)cc3)[C@H]2c2ccc(CO)cc2)cc1 | 0.738 | 0.781 | -0.325 | -0.383 (inactive) | 1.19 | 1.3 | 0.743 | 0.286 | 1 | -0.307
